Bioassay records from PubChem.
FBPA coupling cs – inhibits coupling enzyme system, counter-screen for aldolase hits | coupling enzyme system counterscreen, AmpLite Red fluorescence | activity change, negative = inhibition, % at 58.2 µM, hits read low | actives 0.67% (n = 290,000); in the data active = activity change below about -30%
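Activity here indicates interference with the coupling reaction, not aldolase inhibition. Compounds at 57.5 uM final met coupling enzymes for 10 min at RT; substrate and AmpLite Red detection followed, with a 525/598 nm fluorescence read after 20 min.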
GALK inhibitor – inhibitors of human galactokinase; P51570; Potency, µM (doses to about 57.5 µM), inactives show at the top dose activity change, negative = inhibition, most hits filed as inhibitors; AID 1868; actives 0.007% (n = 270,000); Purified GALK, Kinase-Glo residual ATP luminescence; note: potency is the fitted concentration of half-maximal effect
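The enzyme phosphorylates galactose (100 uM) using ATP (35 uM); inhibition is detected as higher residual ATP, quantified by bioluminescence after 1 h reaction at room temperature, pH 8.0.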
Gal4-VP16 FLuc – counter-screen for ROR gamma inhibitors: Gal4-VP16 reporter; AID 2546; actives 3.5% (n = 310,000); Potency, µM (series often up to 53.6 µM), for inactives: at the top dose activity, negative = inhibition, hits mostly inhibitors; Drosophila S2 Gal4-VP16 UAS-luciferase, luminescence, 20 h;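 note: Gal4-VP16 expression switched on by copper sulfate through the metallothionein promoter; potency is the fitted concentration of half-maximal effect; nearly all actives have a fitted effect of over 50% in size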
TrxR1 substrate – rat thioredoxin reductase 1 substrate activity; purified TrxR1 substrate turnover, NADPH consumption readout; Potency, µM (series often up to 114 µM), inactives show at the highest dose activity change, negative = substrate turnover; actives 0.01% (n = 390,000); AID 588456; note: potency is the fitted concentration of half-maximal effect; nearly all actives have a fitted effect of over 50% in size
Target sequence (O89049 whole entry, looked up): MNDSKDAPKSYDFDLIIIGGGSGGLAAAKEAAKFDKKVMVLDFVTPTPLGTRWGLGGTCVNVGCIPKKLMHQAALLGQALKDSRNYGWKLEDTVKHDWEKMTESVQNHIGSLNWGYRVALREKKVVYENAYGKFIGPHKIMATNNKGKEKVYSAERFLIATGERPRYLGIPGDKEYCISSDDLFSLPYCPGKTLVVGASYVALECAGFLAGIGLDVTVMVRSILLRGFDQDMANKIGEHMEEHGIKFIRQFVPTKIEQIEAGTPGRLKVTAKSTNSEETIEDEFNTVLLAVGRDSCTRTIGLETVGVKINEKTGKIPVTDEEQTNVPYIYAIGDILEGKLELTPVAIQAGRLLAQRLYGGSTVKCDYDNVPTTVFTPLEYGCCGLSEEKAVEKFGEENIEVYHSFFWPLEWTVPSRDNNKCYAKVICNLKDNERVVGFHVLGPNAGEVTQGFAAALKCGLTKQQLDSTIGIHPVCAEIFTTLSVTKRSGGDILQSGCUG
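Rat TrxR1, dispensed at 90 nM, was prereduced with 400 uM NADPH (final) for 5 min at ~22 deg C, then incubated with compound 15 min before 400 uM selenite. A first-read NADPH fluorescence drop versus no-compound background flagged substrates.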
RORgamma inh – ROR gamma (mouse) transcription inhibition; P51450; Drosophila S2 Gal4-RORgamma UAS-luciferase reporter, 20 h; Potency, µM (highest dose often 53.6 µM), without a hit: at the highest dose activity change, negative = inhibition, most hits filed as inhibitors; actives 5.4% (n = 310,000); note: potency is the fitted concentration of half-maximal effect; nearly all actives have a fitted effect of over 60% in size
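Stable Schneider cell line, Gal4 DNA-binding domain fused to ROR gamma, UAS-luciferase. Cmpd 1 hr RT → CuSO4 700 uM final → 20 hr RT → luciferase reagent 10 min → luminescence.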
TrxR1 inh – rat TrxR1 inhibition; O89049; recombinant rTrxR1, NADPH fluorescence consumption, selenite substrate; Potency, µM (series often up to 114 µM), without a hit: top-dose activity change, negative = inhibition, hits mostly inhibitors; actives 1% (n = 390,000); note: potency is the fitted concentration of half-maximal effect; nearly all actives have a fitted effect of over 65% in size
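Rat TrxR1 (90 nM in the dispensed reagent) was pre-reduced with 400 uM NADPH for 5 min at room temperature, then incubated with compound for 15 min. After 400 uM selenite was added, NADPH fluorescence (Ex 340/Em 450 nm) was followed for 8 min.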
* marks the source's active call; other numbers are inactive results; ? = inconclusive; . = no result shown; ! = repeats disagree; [ ] = another dose, or the depositor's remark. Compounds with a hit are over-represented: about 5.9% of the library has one in this group of screens. Unless noted, calls come from the whole dose curve; as a rule, active = well fitted curve in the direction sought with a large enough effect; inconclusive = small, poorly fitted or top-dose-only effect, or another doubt; inactive = no such curve, though single readings can be large; an effect the other way counts as inactive or inconclusive. % is set by controls: 0 for no effect and ±100 for the full control effect.

SMILES | FBPA coupling cs | GALK inhibitor | Gal4-VP16 FLuc | TrxR1 substrate | RORgamma inh | TrxR1 inh
COc1cc(-c2nc3cnccn3c2Nc2ccc(C(C)C)cc2)ccc1O | -1 | -4% | 10µM* | 4% | 14µM* | 16%
O=C(Oc1c(CN2CCOCC2)cc(Cl)c2cccnc12)c1cccs1 | -12 | 10% | 1µM* | -8% | 1.4µM* | -16%
CC(=O)Nc1ccc(-c2cc(C(=O)O)c3ccccc3n2)cc1 | -2 | . | ? | 55% | 10µM* | -27%
O=C(O)COc1ccccc1O | 1 | -1% | -3% | -3% | -9% | 21%
O=C(O)c1ccccc1SC1CC(=O)N(c2cccc3ccccc23)C1=O (configuration not stated) | 6 | 4% | ? | 15% | ? | 20µM*
Cc1c(C#N)c(=O)oc2ccc3ccccc3c12 | -1 | -2% | -9% | 114%[57.1 µM] | -16% | 45%[57.1 µM]
CCOC(=O)C1=C(CS(=O)(=O)c2ccc(Cl)cc2)NC(=O)NC1c1ccc(O)c(OC)c1 (configuration not stated) | 1 | 6% | -3% | 0% | -8% | 11%
CSc1nc(C)cc(OCC(=O)N/N=C/c2ccccc2O)n1 | -1 | 1% | 0.71µM* | 10%[0.0914 µM] | 0.89µM* | 8%
Cc1ccc(-n2c([C@@H]3C[C@H]3c3ccccc3)n[nH]c2=S)cc1 | 3 | . | ? | -5% | 2.8µM* | -13%
COc1cc(OC)cc(C(=O)NNC(=S)Nc2ccc(S(N)(=O)=O)cc2)c1 | -1 | 2% | 1%[10 µM] | -9% | -42% | -17%
CCC1(c2ccccc2)NC(=S)N(c2cccc(C)c2C)N1 (configuration not stated) | 4 | 2% | 7.9µM* | 5%[57.1 µM] | 1.3µM* | -8%[57.1 µM]
Cn1cccc1C(C#N)c1ncc(C(F)(F)F)cc1Cl (configuration not stated) | -1 | 1% | 5% | 4% | -29% | 9%
Cc1ccccc1OCC(=O)NCC(=O)N/N=C/c1ccc(Br)o1 | -13 | . | -3% | -9% | -9% | 1%
O=S(=O)(c1cccc(NC(=S)N2CCN(c3cccc(Cl)c3)CC2)c1)C(F)F | -6 | -2% | ? | -20%[57.1 µM] | 13µM* | 15%[57.1 µM]
O=C(Nc1nccs1)c1sc2cc(Cl)ccc2c1Cl | -3 | -5% | 2.8µM* | 2%[57.1 µM] | 0.5µM* | 29%[57.1 µM]
O=C(COc1ccccc1Cl)Nc1ccc(CN2CCOCC2)cc1 | . | -2% | -13% | 5% | 4% | 28%
CCC1CCCCN1C(=O)c1c[nH]c2ccc(S(=O)(=O)N(C)c3ccc(Cl)cc3)cc2c1=O (configuration not stated) | 12 | -3% | 4% | 11%[57.1 µM] | -17% | 10%[57.1 µM]
O=C(N/N=C/c1ccc(-c2ccccc2[N+](=O)[O-])o1)c1cccnc1 | -12 | -2% | ? | -14% | -97% | 50µM*
COc1ccc(-c2cc(C(F)(F)F)nc(SCC(=O)NCc3cnn(C)c3C)n2)cc1OC | 1 | . | -1% | 11% | -10% | -23%
COc1ccc(S(=O)(=O)Nc2ccc3c(c2)OCO3)cc1 | 0 | 1% | 1% | -3% | 33% | -3%
COCCCN(C(=S)NC(=O)c1ccc(Br)cc1)c1c(N)n(Cc2ccccc2)c(=O)[nH]c1=O | 5 | 0% | 3% | 4%[57.1 µM] | 10µM* | ?
O=C(c1cc[n+]([O-])cc1)N1CCCC(N2CCN(c3cccc(C(F)(F)F)c3)CC2)C1 (configuration not stated) | . | 10% | -65% | 14% | 1.3µM* | 20%
CSc1cccc(NC(=S)NCCCO)c1 | 1 | -2% | 12% | -11%[11.4 µM] | -14% | 37%[11.4 µM]
O=C(/C=C/c1ccncc1)c1ccc2c(c1)OCCO2 | 2 | -5% | 5µM* | -4% | 4µM* | ?
COc1ccc(/C=N/NC(=S)NC2CCS(=O)(=O)C2)cc1OC (configuration not stated) | 0 | 3% | ? | -6% | 16µM* | -12%
SMILES | FBPA coupling cs | GALK inhibitor | Gal4-VP16 FLuc | TrxR1 substrate | RORgamma inh | TrxR1 inh
CCOC(=O)C1=C(C)Nc2ncnn2C1c1c[nH]c2ccccc12 (configuration not stated) | -5 | 0% | 0% | 9%[57.1 µM] | 10µM* | 3%[57.1 µM]
Cc1cc(C)cc(-n2ncc3c2CCCC3NC(=O)C2(C(N)=O)CC2)c1 (configuration not stated) | . | 3% | -16% | -1% | 23% | 2%
COc1ccc(NC(=O)CCC(=O)c2cccs2)cc1Cl | 0 | -1% | 18% | 7% | 28% | 26%
O=C(NCc1ccccn1)c1c(O)c2cccc3c2n(c1=O)CC3 | 0 | 5% | ? | 12% | 2.8µM* | 5%
Cc1cccc(/N=C/c2ccccn2)n1 | . | . | . | -8% | . | -19%
Cc1ccc(N2C(=O)C3C4C=CC(CNC(=S)N5CCN(c6ccccc6)CC5)(O4)C3C2=O)cc1 (configuration not stated) | -1 | -1% | ? | 0% | 10µM* | 20µM*
C=CCN1C=C2C(=O)C(C)(OC(=O)C3CCCC3)C(=O)C(c3ccccc3)=C2C=C1CCCC(=O)OC (configuration not stated) | -2 | 1% | -4% | 3% | 0% | 79µM*
COc1cc(CC(=O)OCC(=O)NC2CCCC2)cc(OC)c1OC | . | . | . | -3% | . | 8%
CC1(C)CC(=O)C(C(C2=C(O)CC(C)(C)CC2=O)c2ccc(O)c([N+](=O)[O-])c2)=C(O)C1 | -7 | -4% | -6% | -7% | 8% | 13µM*
COc1ccc(/C=N\Nc2ccccc2[N+](=O)[O-])c(C(=O)O)c1OC | 24 | 4% | ? | -17% | 41% | 2%
COc1cc(Nc2ccc(S(N)(=O)=O)cc2)c([N+](=O)[O-])nc1[N+](=O)[O-] | 1 | -3% | ? | -11% | ? | 3.2µM*
Cc1cc([N+](=O)[O-])nn1CC(=O)N/N=C/c1ccccc1F | 3 | 6% | 4% | 7%[57.1 µM] | -4% | 11%[57.1 µM]
Nc1ccn([C@@H]2CS[C@H](CO)O2)c(=O)n1 | 2 | 1% | -9% | . | -1% | .
Cc1ccc(-c2cnc(SCC(=O)N3CCCc4ccccc43)n2C)cc1 | 0 | 0% | -13% | 5% | 11µM* | 7%
CC(=O)N/N=C(\C)c1cccc(C(F)(F)F)c1 | 0 | 1% | 18% | -18%[57.1 µM] | -2% | 4%[57.1 µM]
COc1ccc(-c2nc3c(c(SCC(=O)N4CCCC4)n2)COC(C)(C)C3)cc1 | . | . | . | 2% | . | 28%
O=C(Oc1cccccc1=O)c1ccccc1 | 2 | 0% | ? | -1% | 10µM* | 5%
Cc1csc(NC(=O)c2ccc3ccccc3n2)n1 | 3 | 1% | 7.1µM* | -17% | 2.5µM* | 3%[57.1 µM]
Cc1c(C(=O)NC(=S)Nc2ccc(NC(=O)c3cccs3)cc2)oc2ccccc12 | 7 | -1% | ? | 5% | ? | 16%
CC(=O)Nc1cccc(NC(=O)Nc2ccc(C(C)=O)cc2)c1 | -1 | -4% | 0% | 0% | -19% | 1%
O=C(c1ccc(C(F)(F)F)cc1)N1CCC(=O)N(C(COCc2ccccc2)Cc2ccccc2)CC1 (configuration not stated) | 4 | . | -2% | -5% | -2% | 11%
